# Screens: PubChem BioAssay, National Center for Advancing Translational Sciences (NCATS)
# L3MBTL1 block – L3MBTL1 (human) inhibition; Q9Y468; AlphaScreen L3MBTL1–H3K9me1 peptide binding; Potency, µM (highest dose often 57.1 µM), without a hit: at the top dose activity, negative = inhibition, most hits filed as inhibitors; 230,000 compounds, 0.66% hits; note: % is set by controls: 0 for no effect and ±100 for the full control effect; nearly all actives have a fitted effect of over 60% in size
#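 Read-out is AlphaScreen signal from streptavidin donor and nickel chelate acceptor beads (10 ug/mL final each) bridging L3MBTL1 (50 nM) and biotinylated K9-monomethylated H3(1-15) peptide (75 nM), after 30 min compound exposure at room temperature.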
# Sfp PPTase inh – inhibitors of Bacillus subtilis Sfp phosphopantetheinyl transferase. Q9F4F7. 310,000 compounds, 3.5% hits. Biochemical Sfp PPTase activity, qHTS. Potency, µM, without a hit: largest response in the series, negative = inhibition, most hits filed as inhibitors;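 note: the enzyme is Sfp with the accession as filed and its product quenches rhodamine fluorescence; 0% = enzyme reaction without inhibitor and -100% = no enzyme wells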
#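 With Hepes-Na pH 7.6 buffer containing 10 mM MgCl2, Sfp (15 nM) modified BHQ-2-YbbR (12.5 uM) using rhodamine-CoA (5 uM). Two reads 30 minutes apart at 525/598 nm yielded each well's rate.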
# G9a inh – blocks human histone lysine methyltransferase G9a; Q96KQ7; G9a H3K9 monomethylation, AlphaScreen, 2 h; Potency, µM (highest dose often 102 µM), for the others: top-dose activity, negative = inhibition, usual class: inhibitors; 350,000 compounds, 8.8% hits; note: % is set by controls: 0 for no effect and ±100 for the full control effect; nearly all actives have a fitted effect of over 75% in size
# Target sequence (Q96KQ7 913-1193 limits assumed): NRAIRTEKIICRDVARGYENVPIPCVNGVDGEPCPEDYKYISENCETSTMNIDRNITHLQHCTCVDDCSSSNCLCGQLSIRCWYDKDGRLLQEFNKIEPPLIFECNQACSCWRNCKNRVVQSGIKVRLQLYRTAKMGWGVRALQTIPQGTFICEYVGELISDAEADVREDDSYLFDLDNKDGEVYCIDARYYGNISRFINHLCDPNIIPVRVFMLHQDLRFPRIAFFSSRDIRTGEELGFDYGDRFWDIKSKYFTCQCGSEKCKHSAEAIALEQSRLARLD
#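 G9a (20 nM) preincubated 15 min RT with compounds, then 500 nM biotinylated H3K9 peptide and 20 uM SAM added; 2 h RT reaction. Monomethyl-H3K9 product detected by AlphaScreen with anti-H3K9me1 antibody, streptavidin donor and anti-rabbit IgG acceptor beads.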
# BAZ2B inh – blocks human BAZ2B. AlphaScreen BAZ2B-H3K14Ac peptide displacement. Potency, µM (titrated, usually from 114 µM), inactives show at the highest dose activity change, negative = inhibition, hits mostly inhibitors. Q9UIF8. 360,000 compounds, 4.4% hits; note: % is set by controls: 0 for no effect and ±100 for the full control effect; nearly all actives have a fitted effect of over 60% in size
#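 BAZ2B 50 nM plus b-H3(5-23)K14Ac 50 nM, PBS pH 7.4/0.01% Tween-20, 30 min RT; compound added (max 110 uM), 30 min RT; streptavidin donor/Ni-chelate acceptor beads 10 ug/mL final, 20 min dark; AlphaScreen read.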
# HP1b binding inh – blocks HP1-beta chromodomain binding to methylated histone tails; 390,000 compounds, 0.56% hits; P83916; Potency, µM (doses to about 114 µM), for inactives: at the highest dose activity change, negative = inhibition, hits mostly inhibitors; AID 540317; AlphaScreen HP1-beta / biotin-H3K9me3 peptide binding; note: nearly all actives have a fitted effect of over 70% in size
# Target sequence (P83916 whole entry, looked up): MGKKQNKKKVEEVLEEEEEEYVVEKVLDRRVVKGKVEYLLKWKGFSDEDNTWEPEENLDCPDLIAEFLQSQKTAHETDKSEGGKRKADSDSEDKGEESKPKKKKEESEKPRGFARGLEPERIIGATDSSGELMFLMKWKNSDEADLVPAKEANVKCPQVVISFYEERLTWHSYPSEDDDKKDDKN
#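 HP1-beta protein (50 nM final) preincubated 30 min at room temperature with biotinylated H3(1-18)K9me3 peptide (50 nM) in PBS pH 7.4, 0.01% Tween-20, then compound added for 30 min. AlphaScreen streptavidin donor/nickel chelate acceptor beads (10 ug/mL final), 30 min dark, luminescence read.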
# JMJD2A Tudor – blocks the human JMJD2A Tudor domain. O75164. AlphaScreen JMJD2A-Tudor / H3K4me3 peptide binding. Potency, µM (top dose mostly 114 µM), for inactives: at the top dose activity change, negative = inhibition, hits mostly inhibitors. 390,000 compounds, 4.4% hits; note: % is set by controls: 0 for no effect and ±100 for the full control effect; nearly all actives have a fitted effect of over 50% in size
# An asterisk follows results filed as active; ? = inconclusive; / = no result shown; [ ] = another dose, or the depositor's remark. The list is not random: actives were taken first. Their share in the collection is about 12%. Calls come from the whole dose curve; as a rule, active = well fitted curve in the direction sought with a large enough effect; inconclusive = small, poorly fitted or top-dose-only effect, or another doubt; inactive = no such curve, though single readings can be large; an effect the other way counts as inactive or inconclusive. Potency is the fitted concentration of half-maximal effect.
SMILES,L3MBTL1 block,Sfp PPTase inh,G9a inh,BAZ2B inh,HP1b binding inh,JMJD2A Tudor
O=c1[nH]c(S)c(/C=C2\C=Nc3ccccc32)s1,-23%,?,14µM*,11µM*,?,?
C#CCOCCOCCOCCNc1nc(N2CCN(C(=O)[C@H]([C@@H](C)CC)n3cc(CCCN=C(N)N)nn3)CC2)nc(N2CCN(C(=O)[C@H](CCCCN)n3cc(CCCC)nn3)CC2)n1,-9%,4%,?,-38%,17%,-31%
Cc1nnc(N/N=C/c2c[nH]c3ccccc23)[nH]c1=O,/,-4%,/,?,39%,-25%
Cc1ccc2c(c1)C(c1ccccc1)N(C(=O)Cc1ccc(F)cc1)CC(=O)N2 (centres undefined),/,/,9%[59 µM],-2%,19%,-5%
COc1ccc(C(=O)COC(=O)c2ccc(Cl)nc2)c(OC)c1,?,/,-31%,79µM*,-7%,-14%
CN1CCN(C(=S)c2ccc(-c3cc(Cl)ccc3Cl)o2)CC1,?,?,32µM*,28µM*,?,35µM*
CN(C)c1ccc(NS(=O)(=O)c2ccc(-c3csnn3)cc2)cc1,-25%,9%,40µM*,56µM*,?,50µM*
c1ccc(OCC2CCNCC2)nc1,/,-5%,79µM*,-20%,12%,-11%
CCOCCCNC(=O)NC(C)c1c(-n2cccc2)sc2c1CCN(CC)C2 (centres undefined),/,/,-33%[59 µM],-13%,3%,-27%
CC(C)CCSc1nnc2n(-c3ccccc3)c(=O)c3c4c(sc3n12)CC(C)CC4 (centres undefined),/,/,7%[59 µM],-2%,31%,-17%
S=C(c1cn(CCOc2ccccc2)c2ccccc12)N1CCCC1,-14%,?,35µM*,-35%,-9%,-27%
Cc1nn(C)cc1C(=O)NNC(=S)Nc1ccccc1,7%,11%,?,7%[57.1 µM],35%,-18%
CCN(CC)c1ccc(NC(=S)Nc2ccc(F)cc2)cc1,/,45µM*,13µM*,22µM*,25µM*,35µM*
Cc1cc(-c2csc(NC(=O)c3ccc(C#N)cc3)n2)c(C)n1Cc1ccccc1,6%,14%,45µM*,8%,29%,-26%
O=C(CSc1nc2sc3c(c2c(=O)n1-c1ccccc1)CCCC3)N/N=C/c1ccccc1C(=O)O,/,30%,79µM*,?,15%,?
Cc1cccc(C(=O)NCCNC(=O)c2cccc(C)c2)c1,-3%,-24%,13%[59 µM],-5%,64%,-8%
CN=c1scc(C)n1/N=C/c1cc(Br)c(O)c(OC)c1,-6%,-14%,7.9µM*,40µM*,-19%,?
COc1cccc(CNC(=O)Cc2c(C)c3c(cc(C)c4c(C)coc43)oc2=O)c1,/,/,0%[59 µM],0%,16%,-15%
COC(=O)NCC(c1cccnc1)N1CCN(c2ccc(F)cc2)CC1 (centres undefined),/,/,?,-12%,?,-22%
COc1ccc(NC(=O)CSc2cn[nH]n2)cc1OC,/,10%,35µM*,3%,33%,-4%
CC1Cc2ccccc2N1C(=O)c1ccc(N2CCCCC2)c([N+](=O)[O-])c1 (centres undefined),?,-6%,32µM*,32µM*,?,40µM*
Cc1cccn2c(=O)c(C(=O)NCc3ccccc3Cl)c(O)nc12,/,/,-8%[59 µM],2%,39%,-9%
CC(=O)Nc1ccc(-c2nnc(SCc3ccc(C)cc3)n2C)cc1,/,-7%,5µM*,4%,30%,-11%
CCCCC/C=C\C[C@@H](O)/C=C/C=C\CCC(=O)O,/,0%,/,/,/,/
Cc1ccc2nc(NC(=O)C3CC(=O)N(Cc4ccco4)C3)sc2c1 (centres undefined),4%,13%,-50%,-37%,12%,-20%
SMILES,L3MBTL1 block,Sfp PPTase inh,G9a inh,BAZ2B inh,HP1b binding inh,JMJD2A Tudor
O=S(=O)(c1ccccc1)N1CCC2(CCCN(C(c3ccccc3)c3ccccc3)C2)CC1,/,11%,-19%[12.7 µM],/,/,/
COc1ccc(/C=N/Nc2nc3ccccc3o2)cc1O,/,?,40µM*,-2%,20%,-22%
CCOC(=O)Cc1ccc(NC(=O)NCc2c(-n3cccc3)sc3c2CCCC3)cc1,/,/,-40%[59 µM],-18%,47%,-18%
CC/C(=N\NC(=S)Nc1ccc(OC)cc1)c1ccc(OC(F)F)cc1,-15%,1%,40µM*,?,?,?
COc1ccc(-n2c(C)cc(/C=C3\C(=O)NN(c4ccccc4)C3=O)c2C)cc1,-10%,1%,-18%,-27%,-3%,-21%
CCNc1nc(C#N)nc(N2CCCCC2)n1,/,/,/,/,25%[57 µM],1%[57.1 µM]
CCOC(=O)N1CCc2c(sc(NCc3sccc3C)c2C(=O)Nc2ccccc2OCC)C1,/,/,8.9µM*,-23%,7%,?
CCOC(=O)NCc1ccc2c(c1)cc(C)n2C,-10%,-7%,16%[12.7 µM],-37%,-7%,-27%
CCOc1cccc(C(=O)N(Cc2ccc(N(C)C)cc2)CC2CCCO2)c1 (centres undefined),/,/,14µM*,50µM*,3%,?
CC(=O)Nc1ccc2c(c1)ncn2-c1ccccc1,6%,-15%,?,-9%,24%,-12%
CC(C)(C)c1cc(-c2n[nH]c(=S)n2-c2ccc(Cl)cc2)n[nH]1,-8%,?,?,?,-12%,40µM*
Cc1ccc(CNC(=O)N2CCC(CN3CCC(C)CC3)CC2)cc1,/,/,-3%[59 µM],-3%,0%,-16%
O=C(Cc1cn2ccsc2n1)NCc1ccccc1,?,-15%,-35%[59 µM],79µM*,32%,-34%
CCc1ccc(NC(=O)N(Cc2ccc(C)cc2)Cc2cccn2-c2nnc(N3CCCC3=O)s2)cc1,/,/,-11%[59 µM],-11%,3%,-29%
O=c1oc2ccc3ccccc3c2cc1-c1nc2c(s1)CCc1ccccc1-2,/,/,/,/,48%[57 µM],50%[57.1 µM]
CCOC(=O)c1sc(NC(=O)Cc2ccccc2OC)nc1C,-2%,-11%,40µM*,-30%,-4%,-11%
COc1nnc(-c2ccc(N3CCCCC3)c(NC(=O)c3ccccc3Cl)c2)c2ccccc12,/,/,-30%[59 µM],-18%,21%,-14%
COc1cccc(CN2CCSCC2)c1OC,-2%,-18%,/,79µM*,?,20µM*
COc1ccc(-c2cc3ccc(OCc4nn[nH]n4)cc3oc2=O)cc1OC,6%,26%,45µM*,-6%,60%,-17%
N=c1c(S(=O)(=O)c2ccc(Cl)cc2)cc2c(=O)n3ccccc3nc2n1CCc1ccccc1,/,25µM*,41%,-1%,/,/
Cc1cccc(S(=O)(=O)Nc2nc3ccccc3nc2Nc2ccc3c(c2)OCO3)c1,-28%,-14%,45µM*,?,-17%,?
